M1 antagonist: blocks the rat M1 muscarinic receptor response to acetylcholine; CHO-M1 cells, Fluo-4 calcium, ACh EC80 antagonist mode; hits give low values; 64,000 tested, 3.4% active; B-score at 10 µM; P08482;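 active means calcium fluorescence response, raw or row-and-column corrected B-score, differing from the plate sample mean either way at a set confidence level, mostly lower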
PLAP act: human PLAP activation. P05187. purified PLAP enzyme, luminescent substrate read-out; hits give high values. activation fold at 20 µM. 96,000 tested, 1.2% active; in the data active means activation fold above about 2
Target sequence (P05187 whole entry, looked up): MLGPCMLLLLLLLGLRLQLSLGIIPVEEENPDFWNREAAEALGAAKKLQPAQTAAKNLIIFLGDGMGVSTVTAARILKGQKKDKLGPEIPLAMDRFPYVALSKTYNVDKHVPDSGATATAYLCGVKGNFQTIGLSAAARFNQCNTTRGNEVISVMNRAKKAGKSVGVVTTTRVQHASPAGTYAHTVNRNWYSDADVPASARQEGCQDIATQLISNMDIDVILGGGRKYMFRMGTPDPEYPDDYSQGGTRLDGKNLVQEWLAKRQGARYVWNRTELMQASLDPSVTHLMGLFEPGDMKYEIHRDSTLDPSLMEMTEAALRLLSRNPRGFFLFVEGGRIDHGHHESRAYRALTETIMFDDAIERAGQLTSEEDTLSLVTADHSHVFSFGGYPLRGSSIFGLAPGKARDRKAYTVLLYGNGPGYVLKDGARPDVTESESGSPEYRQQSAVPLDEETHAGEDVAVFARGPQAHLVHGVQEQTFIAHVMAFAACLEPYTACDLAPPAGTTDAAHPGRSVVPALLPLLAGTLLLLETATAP
M1 ag: activates the M1 muscarinic receptor | AID 626 | B-score at 10 µM | 64,000 tested, 3% active | CHO-M1 cells, Fluo-4 calcium fluorescence, agonist mode; hits give high values;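 active means fluorescence rise, raw or as B-score row- and column-corrected plate score, outside the 99.7% band of its plate's samples, either direction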
Cav32 inh: blocks human Cav3.2 T-type calcium channel; O95180; Cav3.2-expressing cells, Fluo-4 calcium fluorescence FDSS; hits give low values; B-score at 10 µM; 100,000 tested, 4% active;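 active means single-dose well whose peak fluorescence ratio is a statistical outlier from its plate by either plate-standardised score or position-corrected B-score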
Numbers without * were called inactive; · = no result given. This is a sample that favours compounds with a hit; in the whole collection about 7.6% have one here.

SMILES | M1 antagonist | PLAP act | M1 ag | Cav32 inh
O=C1c2ccccc2N2C(=O)c3ccccc3[C@H]2N1c1ccccc1 | · | 0.9 | · | ·
COc1ccc(C(=O)Nc2nc3cc(OC)c(OC)cc3c(=O)[nH]2)cc1 | 10.3* | 1 | -0.13 | 0.339
c1ccc(-c2cc(-c3nnc4n3N=C(c3ccc5ccccc5c3)CS4)[nH]n2)cc1 | · | 1.7 | · | -1.31
O=C(O)c1cnc(-c2ccccc2)nc1Sc1ccc(Cl)cc1Cl | · | 1.2 | · | -0.987
CC(C)c1ccc(N(C(=O)C(F)(F)F)C(C(=O)NC2CCCCC2)c2ccncc2)cc1 (stereo not drawn) | · | 0.9 | · | ·
CC(C)(C)N1CC(c2nc3ccccc3n2CCOc2ccccc2)CC1=O (stereo not drawn) | · | 1.6 | · | -3.9*
O=C(Nc1ccc(OCC(=O)N2CCC(Cc3ccccc3)CC2)cc1)c1ccco1 | · | 1.9 | · | -7.2*
COc1ccc(N2C(=O)CCC(C(=O)Nc3cccc(C)n3)C2c2ccc(OC)c(OC)c2)cc1 (stereo not drawn) | 0.65 | 1.6 | -0.621 | -1.13
CCc1ccc2nc(NC(=O)c3ccc4c(=O)[nH]c(CN5CCOCC5)nc4c3)sc2c1 | 0.166 | 2.3* | 0.175 | -0.116
Cc1ccc(S(=O)(=O)Oc2ccc(C3C4=C(CCCC4=O)OC4=C3C(=O)CCC4)cc2)cc1 | · | 1.1 | · | -0.0443
CCCCCCN(C(=O)CCCCCN1C(=O)NC(c2ccc(-c3ccccc3)cc2)C(C(=O)OCc2ccccc2)=C1C)C(C(=O)NCCCC)c1cccc(C(=O)OC)c1 (stereo not drawn) | · | · | · | -0.139
Cc1ccc(S(=O)(=O)NCCCN2CCOCC2)c(C)c1 | 1.24 | 1.3 | 0.729 | 0.0338
COc1ccccc1OCc1nc(Cc2ccc(Cl)cc2)no1 | -0.898 | 0.7 | 0.865 | -5.18*
COc1ccc(CCNc2nc(N3CCCCC3)nc(N3CCCCC3)n2)cc1OC | 0.152 | 1.5 | -0.182 | -6.69*
C=CCc1cc(C)ccc1OCC(O)CN1CCN(c2ccccc2)CC1 (stereo not drawn) | -1.6 | 1.4 | 0.0341 | -4.62*
C=CCNC(=S)NNC(=O)c1ccc(OC(C)C)cc1 | · | 2.4* | · | 0.606
CC(C)CNC(=S)NNC(=O)c1ccc(OC(F)F)cc1 | · | 1.3 | · | 0.0726
CCOC(=O)c1cnc(-n2nc(C)cc2C)nc1NCCc1ccccc1 | -0.395 | 1.8 | 0.267 | -4.14*
COCCN(C(=O)Cc1cccs1)C(C(=O)NCc1ccc(OC)cc1)c1ccc(C(C)C)cc1 (stereo not drawn) | · | 2.6* | · | -3.01
CC(C)C(c1nnnn1C1CCCC1)N1CCCc2ccccc21 (stereo not drawn) | -1.21 | · | -0.99 | -3.93*
COc1cccc(C2NC(=O)c3sc(=S)n(-c4ccccc4)c3N2)c1 (stereo not drawn) | · | 1.2 | · | -1.11
O=C1N2CCCc3cccc(c32)C12Nc1ccccc1S2 (stereo not drawn) | 0.141 | 0.7 | -0.0155 | -0.586
O=P(CCC(F)(F)F)(CCC(F)(F)F)CCC(F)(F)F | -1.48 | 1 | 0.399 | -0.042
Cc1ccccc1NC(=O)C(=O)NCc1ccccn1 | · | 0.9 | · | -4.53*
CC(C)NC(=S)Nc1ccc(Oc2ccccc2)cc1 | · | 1 | · | -4.74*
SMILES | M1 antagonist | PLAP act | M1 ag | Cav32 inh
COc1ccc(S(=O)NC2CCCCC2)c(OC)c1C (stereo not drawn) | · | 1.1 | · | 0.403
Cc1ccc(Cl)cc1N1CCN(S(=O)(=O)c2ccc3c(c2)OCCO3)CC1 | -0.678 | 0.9 | -0.564 | -5.22*
COc1ccc(S(=O)(=O)Nc2ccccn2)c(C)c1C | 0.676 | 1.1 | -0.329 | 0.138
CC1=C(C(=O)Nc2ccccc2)C(c2ccccc2)N2C(=O)CSC2=N1 (stereo not drawn) | -0.0132 | 1 | -0.202 | -10.5*
O=C(Nc1ccc(Cl)cc1)N1CCN(c2ccccc2)CC1 | · | · | · | -2.4
CCCc1nnc(NC(=O)C(CC)OC(=O)c2cc(C)nc3ccccc23)s1 (stereo not drawn) | · | 1.3 | · | -4.32*
Cc1ccc(N2C(=S)N=C(Nc3ccccc3C)C23CCOC(C)(C)C3)cc1 (stereo not drawn) | · | 0.8 | · | -6.05*
CN(C)c1ccc(N2[C@@H](CC(=O)O)c3cc(C(F)(F)F)ccc3S2(=O)=O)cc1 | · | · | · | 1.04
C=CCSC(=C(C#N)C#N)c1cc2c([nH]1)CCCC2 | · | 0.7 | · | -6.32*
CCOc1ccc(S(=O)(=O)NCc2ccncc2)cc1 | · | 0.9 | · | -0.0301
O=C(C(Cc1ccccc1)n1cccc1)N1CCN(c2ncccn2)CC1 (stereo not drawn) | 0.657 | 1.1 | -0.314 | -0.708
Cc1c(C(=O)c2ccc(Cl)cc2Cl)cnc2cc3c(cc12)OCO3 | · | · | · | -4.03*
CC(Nc1ccc(Br)cc1)C(=O)N/N=C/c1ccccc1OCc1ccccc1 (stereo not drawn) | · | 1.4 | · | -3.3
COc1ccc(NC(C)C(=O)N/N=C/c2ccccc2OCc2ccc(Br)cc2)cc1 (stereo not drawn) | · | 1 | · | -5.92*
CCN1CC=C2C(C1)C(c1ccc(Cl)s1)C(C#N)=C(N)C2(C#N)C#N (stereo not drawn) | 0.506 | 1.2 | 261* | ·
C/C=C1\COC(C(=O)NCc2ccccc2)(C(F)(F)F)C=C1C=C1CCCCC1 (stereo not drawn) | · | · | · | -4.32*
COC(=O)c1ccccc1NC(=O)CSc1n[nH]c(CC(C)C)n1 | 0.427 | 2.4* | -0.31 | -0.0791
